For test [1], the target named is Alpha-galactosidase A (Homo sapiens) (UniProt P06280). The experiment in a line: Counterscreen for Glucocerebrosidase Inhibitors: qHTS Assay for Human alpha-Galactosidase at pH 4.5 (AID 992). Further: 0% is about no effect. In short, it runs like this:
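Enzyme at 2 nM final was combined with compound (0.7 nM to 77 uM) and 80 uM 4-methylumbelliferyl alpha-D-galactopyranoside in 50 mM citric acid, 0.005% Tween-20, pH 4.5. After 20 min at room temperature, fluorescence was read (Ex 365/Em 440 nm); AC50 came from Hill fits.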
On the technique in general: A counterscreen serves to expose hits that act by an unwanted route or on another target.

In test [2] the target is alpha-glucosidase (Oryza sativa, rice) (UniProt Q653V4). The test can be described thus: Counterscreen for Glucocerebrosidase Inhibitors: qHTS Assay for Rice alpha-Glucosidase at pH 5.0 (AID 997).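 Further: 0% = full activity with enzyme and -100% = basal without enzyme.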 Put shortly:
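Rice alpha-glucosidase (4 nM final) with 400 uM 4-methylumbelliferyl-alpha-D-glucopyranoside in citrate buffer pH 5.0, 20 min at room temperature, stopped at pH 10; fluorescence 365/440 nm, compounds 0.7 nM–77 uM, AC50 from Hill fits.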

Test [3] is described as follows: qHTS Assay for Lipid Storage Modulators (AID 1519; calls by dose curve; on activity change, negative = inhibition: on the % scale 0 is the no-effect control and ±100 the full control effect). The following applies: Drosophila S3 cells, BODIPY lipid droplet/cell ratio, laser cytometry, cells loaded with oleic acid. In short, it runs like this: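 Cells seeded at 5,000 per well were treated with compounds over a concentration series and loaded with oleic acid (400 uM, as added). Lipid droplet fluorescence (488 nm excitation, 500-530 nm channel) was read by laser-scanning cytometry and normalized to 20 uM Triacsin C.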
(In qHTS, concentration-response curves come from the screen itself.)

Test [4] addresses DNA repair nuclease/redox regulator APEX1 (Homo sapiens) (UniProt P27695). The experiment in a line: qHTS Validation Assay for Inhibitors of the Human Apurinic/apyrimidinic Endonuclease 1 (APE1) (AID 1705;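 further: TAMRA fluorescence gain over two minutes as APE1 cuts a quenched THF abasic duplex; on the % scale 0 is the no-effect control and ±100 the full control effect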). Put shortly: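 Endonuclease activity of human APE1 is followed as dequenching when the enzyme incises a tetrahydrofuran abasic site in a short duplex labelled 5'-TAMRA/3'-BHQ-2 (50 nM final), after 15 min enzyme–compound preincubation at room temperature.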

Test [5] in a line: Counterscreen for APE1 Inhibitors: Fluorescent Dye Displacement Validation Assay (AID 1707).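 Further: plate controls were ThO with dsDNA and no compound for no effect and ThO without dsDNA for full effect.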 Put shortly:
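Thiazole Orange displacement from dsDNA: 250 nM ThO with 50 nM TAMRA-labelled abasic-site (tetrahydrofuran) duplex in 50 mM Tris-HCl pH7.5, 50mM NaCl, 2 mM MgCl2, 0.01% Tween-20. Loss of endpoint fluorescence (ex 480 nm, em 540 nm) flags DNA binders.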

Test [6] has as its target Endonuclease 4 (Escherichia coli (strain K12)) (UniProt P0A6C1). The test can be described thus: Counterscreen for APE1 Inhibitors: qHTS Validation Assay for Inhibitors of Endonuclease IV (AID 1708). Further: on the % scale 0 is the no-effect control and ±100 the full control effect. In short, it runs like this: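 E. coli EndoIV at 2 nM final, preincubated 15 min at room temperature with compound, then 50 nM TAMRA/BHQ-2 THF abasic-site duplex added. Buffer: 50 mM Tris-HCl pH 7.5, 50 mM NaCl, 2 mM MgCl2, 1 mM DTT, 0.01% Tween-20. Kinetic fluorescence increase, third minus first read.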

Test [7] is described as follows: qHTS for differential inhibitors of proliferation of Plasmodium falciparum line 7G8 (AID 1815).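 Further: parasite growth measured after three days of incubation.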 Further: potency means the concentration at half of the fitted maximal effect.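 On activity change, negative = inhibition: plate controls were vehicle wells for no effect and reference inhibitor wells for full effect.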
Test [8] in a line: qHTS for differential inhibitors of proliferation of Plasmodium falciparum line GB4 (AID 1816).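 Further: parasite growth measured after 72 h incubation.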 Further: potency means the concentration at half of the fitted maximal effect.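 On activity change, negative = inhibition: 0% = vehicle DMSO and -100% = reference inhibitor.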 The following applies: Potency: Plasmodium falciparum GB4 proliferation inhibition.
Test [9] in a line: qHTS for differential inhibitors of proliferation of Plasmodium falciparum line 3D7 (AID 1876). Further: potency means the concentration at half of the fitted maximal effect.
Test [10] in a line: Cell Viability - LYMP2-012 (AID 982).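 Further: cellular ATP by luciferase luminescence where a drop means cytotoxicity; cells exposed to compound for one day before reading; 0% = DMSO only and full loss = 92 µM tetraoctylammonium bromide; nearly all actives have a fitted effect of over 55% in size.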
Test [11] can be described thus: Cell Viability - LYMP2-014 (AID 983).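 Further: plate controls were DMSO only for no effect and 92 µM tetraoctylammonium bromide for full effect; nearly all actives have a fitted effect of over 50% in size.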 In short, it runs like this: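 Luminescent ATP signal (CellTiter-Glo, 30 min at room temperature) serves as the viability read-out after 24 hr compound exposure at 37 C. Cells were seeded at 2500 per well and settled 5 hr beforehand.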
Test [12] can be described thus: Cell Viability - LYMP2-016 (AID 984).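 Further: cells exposed to compound for 24 hours at 37 °C; on the % scale 0 is the no-effect control and ±100 the full control effect; nearly all actives have a fitted effect of over 55% in size.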 Put shortly: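 Acute toxicity in a Coriell human lymphoblastoid line is scored as loss of intracellular ATP over 24 h of treatment in complete medium. CellTiter-Glo signal is fitted across concentrations with the Hill equation to give AC50.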
Test [13] in a line: Cell Viability - LYMP2-018 (AID 985).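 Further: plate controls were DMSO only for no effect and tetraoctylammonium bromide at 92 µM for full effect; nearly all actives have a fitted effect of over 50% in size.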 In short, it runs like this: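 Luminescent ATP signal (CellTiter-Glo, read after 30 min at room temperature) reports viable cells after 24 hr compound treatment at 37 C. Concentration-response data were fitted to the standard Hill equation for AC50.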
Test [14] in a line: Cell Viability - LYMP2-020 (AID 986).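 Further: plate controls were DMSO only for no effect and tetraoctylammonium bromide at 92 µM for full effect; nearly all actives have a fitted effect of over 55% in size.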 Put shortly:
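Luminescent ATP signal (CellTiter-Glo, 30 min at room temperature) is the read-out after 24 h compound treatment of lymphoblastoid cells at 37 C. AC50 values come from Hill-equation fits across concentrations.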

Test [15] is described as follows: Cell Viability - LYMP2-024 (AID 988).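 Further: plate controls were DMSO only for no effect and 92 µM tetraoctylammonium bromide for full effect; nearly all actives have a fitted effect of over 60% in size.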 In short, it runs like this:
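Steps: seed 2500 cells/well, 5 hr 37 C; add compound, 24 hr 37 C; add CellTiter-Glo, 30 min room temperature; read luminescence. AC50 derived by Hill modelling of concentration-dependent ATP loss.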

A short description of test [16]: Cell Viability - LYMP2-026 (AID 989). Further: on the % scale 0 is the no-effect control and ±100 the full control effect; nearly all actives have a fitted effect of over 50% in size. Put shortly:
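Luminescent ATP signal (CellTiter-Glo, 30 min room temperature) measures viable lymphoblastoid cells after 24 hr compound treatment at 37 C. Decreased ATP reflects acute toxicity; AC50 values come from Hill-equation modeling.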

A short description of test [17]: Cell Viability - LYMP1-002 - Assay at 24 hr (AID 993). Further: on the % scale 0 is the no-effect control and ±100 the full control effect. Put shortly: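 Cells plated 2500/well, 5 hr 37 C; compounds added, 24 hr 37 C; CellTiter-Glo added, 30 min RT; luminescence read. Tetraoctylammonium bromide positive control. Hill-equation AC50.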
The nature of test [18]: Validation of Assay for Modulators of Lamin A Splicing (AID 1459; active means well fitted curve in the direction sought with a large enough effect in the signal ratio; the % refers to the signal ratio;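 further: cells exposed to compound for two days before reading; 0% is about no effect; ratio rise marks activators and ratio drop marks inhibitors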). Put shortly:
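Splicing correction is reported by an EGFP-containing lamin A minigene in stably transfected S3 HeLa cells, while DsRed2 controls for viability and nonspecific signal. Cells are exposed to compounds for 48 hrs before the GFP over RFP ratio is taken.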

A short description of test [19]: Cell Viability - LYMP2-022 (AID 987).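 Further: 0% = DMSO alone and full effect = tetraoctylammonium bromide at 92 µM; nearly all actives have a fitted effect of over 55% in size.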 Put shortly:
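qHTS: human lymphoblastoid cells 2500/well; 5 hr 37 C; cpd added; 24 hr 37 C; CellTiter-Glo, 30 min RT; luminescence. AC50 via Hill fit; tetraoctylammonium bromide positive ctrl.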

Test [20] is described as follows: Cell Viability - LYMP1-002 - Assay at 40 hr (AID 994).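 Further: 0% = DMSO only and full inhibition = 92 µM tetraoctylammonium bromide; nearly all actives have a fitted effect of over 60% in size.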 In short, it runs like this: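 Luminescent ATP signal served as the viability readout, with decreases taken as toxicity. Cells were treated with compounds across a concentration range for 40 hours at 37 C, and AC50 values came from standard Hill modeling.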
[21] abbreviates: measured here: cell count channel max response.
Setting [22] is: measured here: lipid channel max response.

Several values for one entry are separate records, joined by “and”; a condition that tells them apart may be missing. Equal values may be shown once. Records with an inconclusive call do not appear. Activity calls are given as the source filed them. Unless noted, the call rests on the fitted dose curve; in most records, active means well fitted curve in the direction sought with a large enough effect; inconclusive means small, poorly fitted or top-dose-only effect, or another doubt; inactive means no such curve, though single readings can be large; an effect the other way counts as inactive or inconclusive.

Chain of DNA repair nuclease/redox regulator APEX1 (Homo sapiens) (P27695 whole entry, looked up): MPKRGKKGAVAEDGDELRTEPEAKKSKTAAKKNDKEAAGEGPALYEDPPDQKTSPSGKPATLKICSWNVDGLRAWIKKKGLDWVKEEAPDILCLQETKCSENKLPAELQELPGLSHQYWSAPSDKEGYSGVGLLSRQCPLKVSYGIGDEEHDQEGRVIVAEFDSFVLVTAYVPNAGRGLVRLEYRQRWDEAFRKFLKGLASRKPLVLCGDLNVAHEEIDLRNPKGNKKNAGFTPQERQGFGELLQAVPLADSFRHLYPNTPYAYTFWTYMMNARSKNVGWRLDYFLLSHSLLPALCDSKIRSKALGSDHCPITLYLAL
Chain of Alpha-galactosidase A (Homo sapiens) (P06280 whole entry, looked up): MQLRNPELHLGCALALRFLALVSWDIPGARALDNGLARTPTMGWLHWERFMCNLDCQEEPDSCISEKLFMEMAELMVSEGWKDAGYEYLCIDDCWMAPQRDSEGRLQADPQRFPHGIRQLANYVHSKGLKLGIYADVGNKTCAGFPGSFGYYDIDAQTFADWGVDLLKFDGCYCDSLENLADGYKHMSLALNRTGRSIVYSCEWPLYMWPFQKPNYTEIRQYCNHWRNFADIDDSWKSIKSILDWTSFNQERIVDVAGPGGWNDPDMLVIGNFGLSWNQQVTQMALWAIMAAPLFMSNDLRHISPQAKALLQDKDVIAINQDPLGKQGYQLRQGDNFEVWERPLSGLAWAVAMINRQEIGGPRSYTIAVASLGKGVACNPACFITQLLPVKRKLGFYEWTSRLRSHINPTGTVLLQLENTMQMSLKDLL

For `CC[N+](C)(C)c1cccc(O)c1`, the call in [1], in [2] and in test [5] was inactive. For the same compound, the activity change, negative = inhibition was 1% (inactive) in test [3] (at 25.7 µM (top of the series)); 8.9% (inactive) and 0.601% (inactive) in [3] (at 57.5 µM (top of the series)). Moreover, the max response is 22.3% and 9.17% and -28.2% in test [3] (setting [21]); 23.6% and 20.6% and -27.6% in [3] (setting [22]). Besides, the Potency entry in test [4], in [6], in test [7] and in test [8] was “inactive” each time.
Consider `CCCCCCCC/C=C\CCCCCCCC(=O)NCc1ccc(O)c(OC)c1`, for which, in test [3] (at 57.5 µM (top of the series)), the activity change, negative = inhibition was -24.2% (inactive). Besides, the max response in test [3] (setting [21]) is 15.7%; in test [3] (setting [22]) it was -12.6%.
`CCCCNc1c(C(=O)OCC)c(C)nc2c1cnn2CC`: the compound was classed as inactive in test [1], in test [2] and in test [5]. The values for the activity change, negative = inhibition in test [3] (at 25.7 µM (top of the series)) and in test [3] (at 57.5 µM (top of the series)) were -0.42% (inactive) and -16.8% (inactive), respectively. Further, the max response in test [3] (setting [21]) is -19.5% and -31.7%; in test [3] (setting [22]), -18.5% and -43.9%. Moreover, the Potency entry in [4] and in test [6] was “inactive” in each case. Besides, the values for the Potency in test [7], in test [8] and in test [9] were 7.94 µM (active), 12.6 µM (active) and 12.6 µM (active), respectively.
In the case of `Nc1nc(N)c2nc(-c3ccccc3)c(N)nc2n1`, the Potency entry in test [10], in [13], in test [14] and in [15] was “inactive” throughout. For the same compound, the call in test [11], in test [12], in [16], in test [1], in [17] and in [5] was inactive. Further, the values for the activity change, negative = inhibition in test [3] (at 25.7 µM (top of the series)) and in test [3] (at 57.5 µM (top of the series)) were -0.107% (inactive) and -0.933% (inactive), respectively. Also, the max response in [3] (setting [21]) was -4.41% and -12.1%; in test [3] (setting [22]) it was -2.65% and -13.5%. Also, the figures for the Potency in [8] and in [9] were 0.891 µM (active) and 2 µM (active), respectively.
Consider `CN(C)CCCN1c2ccccc2Sc2ccc(C(F)(F)F)cc21`, for which the outcome in [1], in test [2] and in [5] was inactive. Further, the activity change, negative = inhibition in test [3] (at 25.7 µM (top of the series)) was -1.52% (inactive); in [3] (at 57.5 µM (top of the series)), 3.48% (inactive). The max response is -5.7% and 9.08% in test [3] (setting [21]); -9.54% and 14.3% in [3] (setting [22]). For the same compound, the Potency entry in [4] and in [6] was “inactive” each time. The Potency is 8.91 µM (active) in test [7] and 11.2 µM (active) in test [8].
Turning to `CCO/C([O-])=N/c1c[n+](N2CCOCC2)no1`, the outcome in [1] and in test [2] was inactive. The activity change, negative = inhibition in test [3] (at 25.7 µM (top of the series)) is -2.6% (inactive); in test [3] (at 57.5 µM (top of the series)), 9.19% (inactive) and 0.351% (inactive). The max response in test [3] (setting [21]) is -1.78% and -5.37% and -2.1%; in [3] (setting [22]) it was -4.32% and 6.3% and -2.43%. Also, the Potency entry in test [4], in [7], in test [8] and in test [9] was “inactive” throughout.
As for `Cc1cc(C)c(/C=C2\C(=O)Nc3ccccc32)[nH]1`, the compound was classed as inactive in [18] and in test [5]. Further, the Potency entry in [4], in test [6] and in test [9] was “inactive” in each case.
In the case of `O=C(O)CN(CCN(CC(=O)O)CC(=O)O)CCN(CC(=O)O)CC(=O)O`, the compound was classed as inactive in test [1], in [2] and in test [5]. For the same compound, the activity change, negative = inhibition in test [3] (at 25.7 µM (top of the series)) was -4.98% (inactive); in test [3] (at 57.5 µM (top of the series)) it was 0.152% (inactive). The max response was -17.8% and 39.9% in test [3] (setting [21]); -19.2% and 38.7% in [3] (setting [22]). In addition, the Potency entry in test [4] and in test [9] was “inactive” in each case.
As to `O=C(O)CP(=O)(O)O`, the outcome in test [1], in test [2], in [18] and in test [5] was inactive. Further, the Potency entry in test [4] and in [7] was “inactive” each time.
`O=c1[nH]c(=O)n([C@H]2C[C@H](O)[C@@H](CO)O2)cc1Br`: the Potency entry in [10], in test [13], in test [14], in [19], in test [15] and in test [20] was “inactive” each time. Moreover, the Potency result in test [4], in test [6], in test [7], in test [8] and in test [9] was “inactive” in each case. Besides, the compound was called inactive in test [11], in test [12], in [16], in test [1], in [17] and in test [2]. The call in test [5] was inactive. For the same compound, the activity change, negative = inhibition in test [3] (at 57.5 µM (top of the series)) is -1.72% (inactive) and -8.79% (inactive). The max response in [3] (setting [21]) is 5.46% and -18.7%; in [3] (setting [22]) it was 1.8% and -25.8%.
